For eight compounds, growth results are on record in PubChem BioAssay (NCI).

The structures appear in SMILES notation. About 83,000 compounds went through this panel and 20% of them were active in at least one assay; those are over-represented in the sample as a whole.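 Growth was measured after 48 h exposure to one concentration of compound in 96-well plates. Values under 10 count as active.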 Unmarked numbers belong to inactive results. Calls of active or inactive are those of the source.

Test systems include NCI-H23 lung; NCI-H226 lung; NCI-H322M lung; HOP-62 NSCLC; NCI-H460 lung; HOP-92 NSCLC; NCI-H522 lung; A549/ATCC NSCLC; 786-0 renal; COLO 205 colon; DU-145 prostate; K-562 leukemia; MALME-3M melanoma; RXF 393 renal; SF-268 CNS; SF-295 CNS; SF-539 CNS; UACC-257 melanoma; M14 melanoma; MDA-MB-231 breast.
Common to all, as to experiment: NCI-60 one-dose screen, 48 h (100 = growth as untreated, 0 = no growth, -100 = all killed)
Holding throughout (conditions): 10 µM unless noted

Consider `CC1Cc2c(ncn3c(-c4ccc(F)cc4)nnc23)N(C)c2ccccc21` (stereo not drawn), for which the growth with NCI-H23 lung was 73.4%; with NCI-H226 lung, 33.2%; in the test on NCI-H322M lung it was 2.19% (active); in the test with HOP-62 NSCLC it was 59.5%; in the test on NCI-H460 lung, 5% (active); in the test with HOP-92 NSCLC, 35.9%. For the same compound, the growth in the test with NCI-H522 lung is 63%; with A549/ATCC NSCLC, 16.3%; in the test on 786-0 renal, 29.9%; in the test with COLO 205 colon it was 43.6%; with DU-145 prostate, 63.8%; in the test on K-562 leukemia, 70.4%. The growth in the test on MALME-3M melanoma was 37.4%; in the test on RXF 393 renal it was 66.4%; with SF-268 CNS, 56.6%; in the test on SF-295 CNS, 74.1%; in the test with SF-539 CNS it was 74.9%; in the test with UACC-257 melanoma, 69.7%. The growth in the test with M14 melanoma is 59.4%.
Take `O=C1CCC/C=C\C[C@H]2C=CC(=O)/C2=C/C[C@H](CCc2cccc(C(F)(F)F)c2)O1`: the growth in the test on NCI-H23 lung is -22% (active); in the test on NCI-H226 lung it was -36.2% (active); in the test with NCI-H322M lung, -44.6% (active); with HOP-62 NSCLC, -73.7% (active); in the test on NCI-H460 lung, -24.6% (active); with HOP-92 NSCLC, -46.5% (active). For the same compound, the growth in the test with NCI-H522 lung is -88.7% (active); in the test on A549/ATCC NSCLC, 0.826% (active); in the test on 786-0 renal, -79.2% (active); in the test on COLO 205 colon, -84.8% (active); in the test with DU-145 prostate it was -44.6% (active); in the test with K-562 leukemia, 0.315% (active). The growth is -25.5% (active) in the test on MALME-3M melanoma; -81.9% (active) in the test on RXF 393 renal; -39% (active) in the test with SF-268 CNS; -22.9% (active) in the test with SF-295 CNS; -56.7% (active) in the test with SF-539 CNS; -34.7% (active) in the test on UACC-257 melanoma. For the same compound, the growth in the test on M14 melanoma was -30.9% (active).
For `c1ccc(OCc2nnc(-c3ccc(Oc4ccccc4)cc3)o2)cc1`, the growth is 94.2% in the test with NCI-H23 lung; 93.7% with NCI-H226 lung; 106% with NCI-H322M lung; 86.4% with HOP-62 NSCLC; 104% in the test with NCI-H460 lung; 84.6% with HOP-92 NSCLC. For the same compound, the growth with NCI-H522 lung was 86.8%; with A549/ATCC NSCLC, 96%; in the test on 786-0 renal it was 99.1%; with COLO 205 colon, 104%; with DU-145 prostate it was 99.1%; in the test on K-562 leukemia, 93.2%. Besides, the growth with MALME-3M melanoma was 101%; with RXF 393 renal, 106%; with SF-268 CNS, 89.2%; in the test on SF-295 CNS, 103%; with SF-539 CNS, 103%; in the test on UACC-257 melanoma it was 109%. In the test with M14 melanoma, the growth is 98.2%.
As for `CN1CCN(Cc2ccc(NC(=O)c3ccc(C(C)(C)C)c(C#Cc4cnc5cccnn45)c3)cc2C(F)(F)F)CC1`, the growth in the test on NCI-H23 lung is -65.1% (active); with NCI-H226 lung, 48.5%; in the test on NCI-H322M lung, -29.6% (active); in the test with HOP-62 NSCLC, -73.1% (active); in the test on NCI-H460 lung it was -52.7% (active); in the test with HOP-92 NSCLC, 23.9%. The growth in the test with NCI-H522 lung is -73.5% (active); in the test with A549/ATCC NSCLC, -76.8% (active); in the test with 786-0 renal it was -85.4% (active); in the test on COLO 205 colon, -70.1% (active); in the test with DU-145 prostate, -76.7% (active); with K-562 leukemia, -53% (active). Also, the growth was -53.7% (active) with MALME-3M melanoma; -78.7% (active) with RXF 393 renal; -74.7% (active) in the test on SF-268 CNS; -59.9% (active) in the test with SF-295 CNS; -76.3% (active) in the test with SF-539 CNS; -37.7% (active) in the test on UACC-257 melanoma. In addition, the growth with M14 melanoma is -69.2% (active).
For the compound `COC(=O)C(Cc1ccccc1)NC(=O)NC(=O)NC(=O)CI` (stereo not drawn), the growth was 63.2% in the test with NCI-H23 lung; 82.9% in the test on NCI-H226 lung; 108% with NCI-H322M lung; 102% with HOP-62 NSCLC; 92.3% with NCI-H460 lung; -26% (active) with HOP-92 NSCLC. For the same compound, the growth with NCI-H522 lung is -82.1% (active); in the test on A549/ATCC NSCLC, 99.8%; in the test on 786-0 renal, -3.88% (active); with COLO 205 colon it was 25.4%; in the test on DU-145 prostate, 91.2%; in the test with K-562 leukemia it was -18.8% (active). Further, the growth is -71% (active) in the test on MALME-3M melanoma; 63.9% in the test with RXF 393 renal; 71.8% in the test on SF-268 CNS; 103% in the test with SF-295 CNS; 87.7% in the test with SF-539 CNS; 103% in the test with UACC-257 melanoma. The growth with M14 melanoma is 35.2%.
On to `O=C(O)c1cn(C2CC2)c2cc(N3CCN(C(=O)Nc4nc(-c5ccc(Cl)cc5)cs4)CC3)c(F)cc2c1=O`, for which the growth in the test on NCI-H23 lung was 8.09% (active); in the test with NCI-H226 lung, 19.7%; with NCI-H322M lung it was 4.8% (active); in the test with HOP-62 NSCLC, 20.5%; with NCI-H460 lung, 8.14% (active); in the test on HOP-92 NSCLC, -22.2% (active). Further, the growth in the test with NCI-H522 lung was -6.18% (active); with A549/ATCC NSCLC, 6.96% (active); in the test with 786-0 renal, 22.6%; in the test with COLO 205 colon, 6.21% (active); with DU-145 prostate, 11.4%; in the test with K-562 leukemia, 8.49% (active). Also, the growth with MALME-3M melanoma is -20.2% (active); with RXF 393 renal it was 41.6%; in the test on SF-268 CNS, 20.6%; in the test on SF-295 CNS, -3.25% (active); with SF-539 CNS, 14.7%; in the test with UACC-257 melanoma, -12.5% (active). Moreover, the growth in the test on M14 melanoma was 18.2%.
With `CC/C=C\C[C@@H]1C/C=C2/C(=O)C=C[C@H]2C/C=C\CCCC(=O)O1`, the growth is -32.1% (active) with NCI-H23 lung; -20% (active) in the test with NCI-H226 lung; -54.5% (active) with NCI-H322M lung; -14% (active) with HOP-62 NSCLC; -48.6% (active) in the test on NCI-H460 lung; -25.8% (active) in the test with HOP-92 NSCLC. Further, the growth with NCI-H522 lung was -83.4% (active); in the test with A549/ATCC NSCLC it was -26.7% (active); in the test on 786-0 renal, -88.4% (active); in the test with COLO 205 colon it was -64.2% (active); with DU-145 prostate it was -66.8% (active); in the test with K-562 leukemia it was -0.441% (active). The growth in the test on MALME-3M melanoma was -41.1% (active); in the test with RXF 393 renal, -80.6% (active); in the test on SF-268 CNS, -57.6% (active); in the test with SF-295 CNS it was -18.1% (active); with SF-539 CNS, -64.3% (active); with UACC-257 melanoma, -41.7% (active). Also, in the test with M14 melanoma, the growth was -48.8% (active).
Regarding `Cc1cc(C)c(-c2c(N)cc(Br)cc2Br)c(N)c1`, the growth in the test on NCI-H23 lung is 70.9%; in the test on NCI-H226 lung, 76.3%; in the test on NCI-H322M lung, 102%; with HOP-62 NSCLC, 39.4%; with NCI-H460 lung, 83%; with HOP-92 NSCLC, -6% (active). Moreover, the growth with NCI-H522 lung is 62.9%; with A549/ATCC NSCLC, 55.5%; in the test on 786-0 renal it was 45.9%; in the test on COLO 205 colon, 54%; in the test with DU-145 prostate it was 71.2%; in the test on K-562 leukemia it was 13.4%. For the same compound, the growth is 26.9% with MALME-3M melanoma; 56.4% with MDA-MB-231 breast; 10.5% in the test with RXF 393 renal; 76.1% with SF-268 CNS; 36.7% in the test with SF-295 CNS; 46.9% in the test on SF-539 CNS. The growth was 66.8% in the test with UACC-257 melanoma and 41.4% in the test on M14 melanoma.
